The values below come from publication PMC3315485, “Probing the Informational and Regulatory Plasticity of a Transcription Factor DNA–Binding Domain”.

Substitutions are numbered along the chain they refer to.

For the first test, the target named is T1, MarA SAR (Escherichia coli, UniProt P0ACH5 1-127, W40S;Q43A).
T1 sequence: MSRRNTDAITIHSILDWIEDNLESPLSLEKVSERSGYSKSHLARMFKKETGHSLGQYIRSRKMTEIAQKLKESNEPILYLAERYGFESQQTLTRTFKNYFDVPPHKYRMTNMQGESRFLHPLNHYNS
Kind of test: MITOMI; MITOMI, 295 K (22 C); buffer, salt and pH not stated in the material; high values mean tight binding. To be noted: protein: ivt; label: fluorescent; dsDNA, one strand shown. In short, it runs like this:
(§1)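 Each fluorescently labelled MarA protein variant, made by in vitro transcription and translation with the RTS E. coli HY kit plus tRNA-lys-bodipy-fl, was tested by MITOMI against 64 synthesized mar binding site variants. Protein and DNA fluorescence were read on Genepix at 295K. Association constants, measured by MITOMI, are reported for each site relative to the highest-affinity site for the same protein variant.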
Take ATGTAGCGTTTTGCTAAAT: the binding signal was 0.152 Ka relative to the best site of the variant.

Turning to ATGTTTCGTTTTGCTAAAT, the binding signal was 0.21 Ka relative to the best site of the variant.

As for ATGTACCGTTTTGCTAAAT, the binding signal was 0.25 Ka relative to the best site of the variant.

With ATGACCCGTTTTGCTAAAT, the binding signal was 0.573 Ka relative to the best site of the variant.

Regarding ATGAGGCGTTTTGCTAAAT, the binding signal is 0.726 Ka relative to the best site of the variant.

As for ATGCCGCGTTTTGCTAAAT, the binding signal was 0.468 Ka relative to the best site of the variant.

Turning to ATGCTGCGTTTTGCTAAAT, the binding signal was 0.521 Ka relative to the best site of the variant.

Turning to ATGTTACGTTTTGCTAAAT, the binding signal was 0.202 Ka relative to the best site of the variant.

With ATGAGCCGTTTTGCTAAAT, the binding signal was 1 Ka relative to the best site of the variant.

As to ATGGCTCGTTTTGCTAAAT, the binding signal is 0.656 Ka relative to the best site of the variant.

Regarding ATGGCCCGTTTTGCTAAAT, the binding signal is 0.552 Ka relative to the best site of the variant.

In the case of ATGATTCGTTTTGCTAAAT, the binding signal is 0.807 Ka relative to the best site of the variant.

ATGTCACGTTTTGCTAAAT: the binding signal was 0.302 Ka relative to the best site of the variant.

ATGTGTCGTTTTGCTAAAT: the binding signal is 0.282 Ka relative to the best site of the variant.

Regarding ATGGACCGTTTTGCTAAAT, the binding signal was 0.573 Ka relative to the best site of the variant.

ATGAAGCGTTTTGCTAAAT: the binding signal was 0.677 Ka relative to the best site of the variant.

Turning to ATGGTTCGTTTTGCTAAAT, the binding signal is 0.805 Ka relative to the best site of the variant.

For the sequence ATGTGACGTTTTGCTAAAT, the binding signal is 0.165 Ka relative to the best site of the variant.

As for ATGTATCGTTTTGCTAAAT, the binding signal is 0.221 Ka relative to the best site of the variant.

With ATGCTTCGTTTTGCTAAAT, the binding signal was 0.508 Ka relative to the best site of the variant.

Regarding ATGGAGCGTTTTGCTAAAT, the binding signal is 0.506 Ka relative to the best site of the variant.

As for ATGTAACGTTTTGCTAAAT, the binding signal was 0.232 Ka relative to the best site of the variant.

With ATGTCGCGTTTTGCTAAAT, the binding signal is 0.219 Ka relative to the best site of the variant.

Turning to ATGATGCGTTTTGCTAAAT, the binding signal was 0.854 Ka relative to the best site of the variant.

Consider ATGATACGTTTTGCTAAAT, for which the binding signal is 0.962 Ka relative to the best site of the variant.

Regarding ATGCTCCGTTTTGCTAAAT, the binding signal is 0.548 Ka relative to the best site of the variant.

Take ATGCCACGTTTTGCTAAAT: the binding signal is 0.379 Ka relative to the best site of the variant.

Consider ATGCGCCGTTTTGCTAAAT, for which the binding signal was 0.602 Ka relative to the best site of the variant.

Take ATGTCCCGTTTTGCTAAAT: the binding signal was 0.233 Ka relative to the best site of the variant.

Take ATGGGACGTTTTGCTAAAT: the binding signal is 0.498 Ka relative to the best site of the variant.

As to ATGAATCGTTTTGCTAAAT, the binding signal was 0.481 Ka relative to the best site of the variant.

ATGGATCGTTTTGCTAAAT: the binding signal is 0.393 Ka relative to the best site of the variant.

The target in a further test is T2, MarA TRR (Escherichia coli, UniProt P0ACH5 1-127, W40T;Q43R).
T2 sequence: T1 sequence with S40T, A43R
Described as above. Particulars: protein: ivt; label: fluorescent; dsDNA, one strand shown. In outline:
as §1
Take ATGTAGCGTTTTGCTAAAT: the binding signal was 0.356 Ka relative to the best site of the variant.

As to ATGTTTCGTTTTGCTAAAT, the binding signal was 0.539 Ka relative to the best site of the variant.

For the sequence ATGTACCGTTTTGCTAAAT, the binding signal is 0.417 Ka relative to the best site of the variant.

Consider ATGACCCGTTTTGCTAAAT, for which the binding signal was 0.379 Ka relative to the best site of the variant.

As for ATGAGGCGTTTTGCTAAAT, the binding signal was 0.475 Ka relative to the best site of the variant.

ATGCCGCGTTTTGCTAAAT: the binding signal is 0.561 Ka relative to the best site of the variant.

ATGCTGCGTTTTGCTAAAT: the binding signal was 0.588 Ka relative to the best site of the variant.

ATGTTACGTTTTGCTAAAT: the binding signal is 0.518 Ka relative to the best site of the variant.

Turning to ATGAGCCGTTTTGCTAAAT, the binding signal is 0.448 Ka relative to the best site of the variant.

For ATGGCTCGTTTTGCTAAAT, the binding signal is 0.362 Ka relative to the best site of the variant.

On to ATGGCCCGTTTTGCTAAAT, for which the binding signal was 0.382 Ka relative to the best site of the variant.

In the case of ATGATTCGTTTTGCTAAAT, the binding signal was 0.453 Ka relative to the best site of the variant.

For the sequence ATGTCACGTTTTGCTAAAT, the binding signal is 0.461 Ka relative to the best site of the variant.

For ATGTGTCGTTTTGCTAAAT, the binding signal was 0.424 Ka relative to the best site of the variant.

Consider ATGGACCGTTTTGCTAAAT, for which the binding signal was 1 Ka relative to the best site of the variant.

In the case of ATGAAGCGTTTTGCTAAAT, the binding signal is 0.338 Ka relative to the best site of the variant.

Regarding ATGGTTCGTTTTGCTAAAT, the binding signal is 0.368 Ka relative to the best site of the variant.

For ATGTGACGTTTTGCTAAAT, the binding signal was 0.413 Ka relative to the best site of the variant.

Regarding ATGTATCGTTTTGCTAAAT, the binding signal was 0.432 Ka relative to the best site of the variant.

As for ATGCTTCGTTTTGCTAAAT, the binding signal was 0.576 Ka relative to the best site of the variant.

In the case of ATGGAGCGTTTTGCTAAAT, the binding signal was 0.392 Ka relative to the best site of the variant.

For ATGTAACGTTTTGCTAAAT, the binding signal is 0.492 Ka relative to the best site of the variant.

In the case of ATGTCGCGTTTTGCTAAAT, the binding signal is 0.463 Ka relative to the best site of the variant.

Regarding ATGATGCGTTTTGCTAAAT, the binding signal is 0.404 Ka relative to the best site of the variant.

Turning to ATGATACGTTTTGCTAAAT, the binding signal is 0.498 Ka relative to the best site of the variant.

As for ATGCTCCGTTTTGCTAAAT, the binding signal is 0.445 Ka relative to the best site of the variant.

Consider ATGCCACGTTTTGCTAAAT, for which the binding signal is 0.497 Ka relative to the best site of the variant.

For ATGCGCCGTTTTGCTAAAT, the binding signal was 0.457 Ka relative to the best site of the variant.

As to ATGTCCCGTTTTGCTAAAT, the binding signal was 0.399 Ka relative to the best site of the variant.

Regarding ATGGGACGTTTTGCTAAAT, the binding signal was 0.361 Ka relative to the best site of the variant.

Turning to ATGAATCGTTTTGCTAAAT, the binding signal was 0.309 Ka relative to the best site of the variant.

In the case of ATGGATCGTTTTGCTAAAT, the binding signal was 0.365 Ka relative to the best site of the variant.
